Drawing on paper PMC7862700, “An all-to-all approach to the identification of sequence-specific readers for epigenetic DNA modifications on cytosine”, this text covers binding signal for 7 sequences.

What all share (assay): DAPPL (digital affinity profiling via proximity ligation, sequencing); 10 mM Tris-HCl pH 7.5, 50 mM NaCl, 1 mM DTT, 4% glycerol, room temperature, 30 min; GST-TFs on glutathione beads, 16-mer random dsDNA library, 0.1% formaldehyde crosslink after washing; high values mean tight binding
What all share (conditions): protein: recombinant; tags: N-terminal GST; dsDNA, one strand shown

The target in assay [1] is T1, ERF (Homo sapiens, UniProt P50548 1-548).
T1 sequence: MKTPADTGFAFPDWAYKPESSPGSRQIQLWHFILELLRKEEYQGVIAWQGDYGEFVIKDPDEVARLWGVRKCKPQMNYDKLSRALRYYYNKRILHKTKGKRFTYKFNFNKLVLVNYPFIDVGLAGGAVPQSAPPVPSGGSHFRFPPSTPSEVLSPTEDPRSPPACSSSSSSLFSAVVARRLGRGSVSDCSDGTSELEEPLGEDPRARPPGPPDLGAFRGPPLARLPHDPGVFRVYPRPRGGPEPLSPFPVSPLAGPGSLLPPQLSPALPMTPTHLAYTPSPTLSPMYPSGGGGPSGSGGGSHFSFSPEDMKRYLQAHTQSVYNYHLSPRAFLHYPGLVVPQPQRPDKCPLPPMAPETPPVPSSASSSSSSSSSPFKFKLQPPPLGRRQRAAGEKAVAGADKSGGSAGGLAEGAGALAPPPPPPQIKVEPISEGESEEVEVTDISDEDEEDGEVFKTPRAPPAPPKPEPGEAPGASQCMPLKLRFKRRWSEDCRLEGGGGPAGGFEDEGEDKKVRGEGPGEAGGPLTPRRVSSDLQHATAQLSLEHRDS
The essentials: (§1)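 In yeast, human transcription factors were expressed with a GST fusion, then pulled down on glutathione beads and given DNA barcodes. Pooled with a tag-only sample, they were exposed to 200 nmole of a 16-mer random double-stranded DNA library (Tris/NaCl/DTT/glycerol buffer, room temperature, 30 min), washed, crosslinked with 0.1% formaldehyde, proximity-ligated using BsaI/T4 ligase for 1 h at 37 °C, PCR-amplified and read on an Illumina NextSeq500. Each hexamer's frequency of reads for a factor, divided by the matching frequency for the tag-only sample, gives the binding signal.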

Assay [2] deals with T2, ETV3L (Homo sapiens, UniProt Q6ZN32 1-361).
T2 sequence: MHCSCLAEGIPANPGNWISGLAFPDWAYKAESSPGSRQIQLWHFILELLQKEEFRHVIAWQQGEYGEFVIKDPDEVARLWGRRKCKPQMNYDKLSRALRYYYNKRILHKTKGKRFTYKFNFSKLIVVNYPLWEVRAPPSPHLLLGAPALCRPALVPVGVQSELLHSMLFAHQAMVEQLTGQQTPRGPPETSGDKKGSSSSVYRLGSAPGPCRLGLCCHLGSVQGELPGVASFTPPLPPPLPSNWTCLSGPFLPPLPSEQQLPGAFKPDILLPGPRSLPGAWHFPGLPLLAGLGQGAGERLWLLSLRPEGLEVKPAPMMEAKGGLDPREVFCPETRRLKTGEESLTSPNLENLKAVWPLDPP
The essentials: as §1

The target in assay [3] is T3, ETS2 (Homo sapiens, UniProt P15036 1-469).
T3 sequence: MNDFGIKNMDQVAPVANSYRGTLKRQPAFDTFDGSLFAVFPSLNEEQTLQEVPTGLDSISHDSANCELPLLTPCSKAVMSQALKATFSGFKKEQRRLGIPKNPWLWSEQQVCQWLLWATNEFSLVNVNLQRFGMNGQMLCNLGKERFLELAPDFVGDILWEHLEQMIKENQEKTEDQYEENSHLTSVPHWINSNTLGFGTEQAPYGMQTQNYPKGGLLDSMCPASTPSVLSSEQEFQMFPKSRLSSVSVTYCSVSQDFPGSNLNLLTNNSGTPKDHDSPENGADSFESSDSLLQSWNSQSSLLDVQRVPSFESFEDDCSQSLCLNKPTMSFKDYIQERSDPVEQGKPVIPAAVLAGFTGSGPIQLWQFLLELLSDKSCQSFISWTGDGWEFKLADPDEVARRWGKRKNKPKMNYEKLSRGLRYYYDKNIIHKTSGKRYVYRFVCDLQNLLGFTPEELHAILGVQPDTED
The essentials:
as §1

Assay [4] concerns the target T4, SPDEF (Homo sapiens, UniProt O95238 1-335).
T4 sequence: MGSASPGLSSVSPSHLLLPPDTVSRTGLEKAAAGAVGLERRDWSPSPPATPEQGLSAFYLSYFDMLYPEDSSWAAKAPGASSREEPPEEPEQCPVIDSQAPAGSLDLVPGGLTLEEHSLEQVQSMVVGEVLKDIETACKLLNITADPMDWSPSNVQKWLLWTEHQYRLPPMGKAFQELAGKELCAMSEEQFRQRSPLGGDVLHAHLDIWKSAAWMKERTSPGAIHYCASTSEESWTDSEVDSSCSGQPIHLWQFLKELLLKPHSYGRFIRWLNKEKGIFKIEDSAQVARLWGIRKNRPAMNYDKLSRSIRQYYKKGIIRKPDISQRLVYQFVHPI
The essentials:
as §1

The target of assay [5] is T5, ETV7 (Homo sapiens, UniProt Q9Y603 1-341).
T5 sequence: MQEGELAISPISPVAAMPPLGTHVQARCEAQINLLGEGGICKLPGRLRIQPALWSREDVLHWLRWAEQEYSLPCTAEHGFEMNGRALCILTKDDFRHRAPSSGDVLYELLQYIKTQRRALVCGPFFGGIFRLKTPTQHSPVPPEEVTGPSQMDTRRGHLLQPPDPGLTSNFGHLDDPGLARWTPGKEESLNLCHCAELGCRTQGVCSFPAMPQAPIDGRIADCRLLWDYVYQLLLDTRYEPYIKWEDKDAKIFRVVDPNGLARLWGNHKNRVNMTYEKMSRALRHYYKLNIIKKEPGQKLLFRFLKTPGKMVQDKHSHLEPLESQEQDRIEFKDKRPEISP
The essentials:
as §1

Assay [6] has as its target T6, ELF5 (Homo sapiens, UniProt Q9UKW6-2 1-255).
T6 sequence: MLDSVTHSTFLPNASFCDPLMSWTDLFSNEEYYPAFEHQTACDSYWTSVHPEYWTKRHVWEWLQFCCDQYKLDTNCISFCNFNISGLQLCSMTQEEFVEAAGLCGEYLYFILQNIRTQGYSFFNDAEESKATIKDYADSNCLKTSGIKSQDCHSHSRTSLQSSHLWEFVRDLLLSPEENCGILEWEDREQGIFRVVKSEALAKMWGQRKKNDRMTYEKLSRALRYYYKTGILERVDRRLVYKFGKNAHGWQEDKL
The essentials:
as §1

For assay [7], the target named is T7, ETV3 (Homo sapiens, UniProt P41162-2 1-143).
T7 sequence: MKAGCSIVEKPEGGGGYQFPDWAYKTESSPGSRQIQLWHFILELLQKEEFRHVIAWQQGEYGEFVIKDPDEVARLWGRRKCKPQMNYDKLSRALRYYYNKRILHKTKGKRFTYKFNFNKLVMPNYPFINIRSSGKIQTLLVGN
The essentials:
as §1

Assay [8] has as its target ETV6 (Homo sapiens, UniProt P41212 1-452). The essentials: as §1

ETV6, sequence (P41212 whole entry): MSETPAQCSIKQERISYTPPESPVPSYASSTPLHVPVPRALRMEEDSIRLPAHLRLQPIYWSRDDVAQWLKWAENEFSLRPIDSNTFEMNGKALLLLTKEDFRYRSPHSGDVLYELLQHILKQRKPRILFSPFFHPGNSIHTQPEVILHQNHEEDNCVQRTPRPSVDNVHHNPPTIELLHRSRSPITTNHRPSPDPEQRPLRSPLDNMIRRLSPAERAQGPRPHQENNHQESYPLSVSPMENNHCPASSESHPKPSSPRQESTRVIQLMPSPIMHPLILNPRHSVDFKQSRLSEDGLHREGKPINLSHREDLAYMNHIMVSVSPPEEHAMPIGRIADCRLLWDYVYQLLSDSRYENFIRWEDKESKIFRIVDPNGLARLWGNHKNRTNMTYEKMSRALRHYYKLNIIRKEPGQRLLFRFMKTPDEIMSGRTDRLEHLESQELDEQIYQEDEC

On to GGAAGT, for which the binding signal in assay [1] is 2.56 fold enrichment (6-mer frequency, TF over GST control); in assay [2] it was 2.86 fold enrichment (6-mer frequency, TF over GST control); in assay [3] it was 3.2 fold enrichment (6-mer frequency, TF over GST control); in assay [4] it was 2.97 fold enrichment (6-mer frequency, TF over GST control); in assay [5], 2.91 fold enrichment (6-mer frequency, TF over GST control); in assay [6], 3.88 fold enrichment (6-mer frequency, TF over GST control). The binding signal in assay [7] is 3.42 fold enrichment (6-mer frequency, TF over GST control); in assay [8] it was 3.88 fold enrichment (6-mer frequency, TF over GST control).
Take TCTTTT: the binding signal in assay [1] is 1.46 fold enrichment (6-mer frequency, TF over GST control); in assay [2], 1.54 fold enrichment (6-mer frequency, TF over GST control); in assay [3] it was 1.47 fold enrichment (6-mer frequency, TF over GST control); in assay [4], 1.4 fold enrichment (6-mer frequency, TF over GST control); in assay [5] it was 1.56 fold enrichment (6-mer frequency, TF over GST control); in assay [6], 1.43 fold enrichment (6-mer frequency, TF over GST control). The binding signal in assay [7] is 1.5 fold enrichment (6-mer frequency, TF over GST control); in assay [8] it was 1.41 fold enrichment (6-mer frequency, TF over GST control).
Turning to ATGGGC, the binding signal in assay [1] is 1.17 fold enrichment (6-mer frequency, TF over GST control); in assay [2], 1.3 fold enrichment (6-mer frequency, TF over GST control); in assay [3], 1.28 fold enrichment (6-mer frequency, TF over GST control); in assay [4], 1.24 fold enrichment (6-mer frequency, TF over GST control); in assay [5], 1.22 fold enrichment (6-mer frequency, TF over GST control); in assay [6], 1.26 fold enrichment (6-mer frequency, TF over GST control). Besides, the binding signal in assay [7] was 1.23 fold enrichment (6-mer frequency, TF over GST control); in assay [8], 1.33 fold enrichment (6-mer frequency, TF over GST control).
In the case of CTAAAC, the binding signal in assay [1] was 1.17 fold enrichment (6-mer frequency, TF over GST control); in assay [2], 1.18 fold enrichment (6-mer frequency, TF over GST control); in assay [3] it was 1.19 fold enrichment (6-mer frequency, TF over GST control); in assay [4] it was 1.22 fold enrichment (6-mer frequency, TF over GST control); in assay [5], 1.2 fold enrichment (6-mer frequency, TF over GST control); in assay [6] it was 1.19 fold enrichment (6-mer frequency, TF over GST control). Besides, the binding signal is 1.25 fold enrichment (6-mer frequency, TF over GST control) in assay [7] and 1.17 fold enrichment (6-mer frequency, TF over GST control) in assay [8].
For the sequence TACCGG, the binding signal in assay [1] was 1.4 fold enrichment (6-mer frequency, TF over GST control); in assay [2], 1.47 fold enrichment (6-mer frequency, TF over GST control); in assay [3] it was 1.6 fold enrichment (6-mer frequency, TF over GST control); in assay [4], 1.77 fold enrichment (6-mer frequency, TF over GST control); in assay [5], 1.36 fold enrichment (6-mer frequency, TF over GST control); in assay [6], 1.71 fold enrichment (6-mer frequency, TF over GST control). Besides, the binding signal in assay [7] is 1.76 fold enrichment (6-mer frequency, TF over GST control); in assay [8], 1.68 fold enrichment (6-mer frequency, TF over GST control).
In the case of AAAGTT, the binding signal in assay [1] was 1.08 fold enrichment (6-mer frequency, TF over GST control); in assay [2], 1.13 fold enrichment (6-mer frequency, TF over GST control); in assay [3] it was 1.09 fold enrichment (6-mer frequency, TF over GST control); in assay [4], 1.01 fold enrichment (6-mer frequency, TF over GST control); in assay [5] it was 1.15 fold enrichment (6-mer frequency, TF over GST control); in assay [6] it was 1.08 fold enrichment (6-mer frequency, TF over GST control). Further, the binding signal in assay [7] is 1.09 fold enrichment (6-mer frequency, TF over GST control); in assay [8], 1.06 fold enrichment (6-mer frequency, TF over GST control).
Turning to CGGTCT, the binding signal in assay [1] is 1.21 fold enrichment (6-mer frequency, TF over GST control); in assay [2] it was 1.15 fold enrichment (6-mer frequency, TF over GST control); in assay [3], 1.16 fold enrichment (6-mer frequency, TF over GST control); in assay [4], 1.09 fold enrichment (6-mer frequency, TF over GST control); in assay [5] it was 1.11 fold enrichment (6-mer frequency, TF over GST control); in assay [6], 1.1 fold enrichment (6-mer frequency, TF over GST control). Further, the binding signal in assay [7] was 1.22 fold enrichment (6-mer frequency, TF over GST control); in assay [8] it was 1.09 fold enrichment (6-mer frequency, TF over GST control).
